FBW7 act – FBW7 E3 ligase activators, primary screen, biochemical, AlphaScreen, human | AlphaScreen FBW7–phospho-cyclin E peptide binding, activator screen | normalized activity (activation), % at 26.1 µM | actives 0.13% (n = 650,000) | F-box/WD repeat-containing protein 7 (Homo sapiens), Q969H0; in the data active = normalized activity above about 1.9%;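 also: purified mutant Fbw7 with reduced substrate affinity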
GPR151 activ – activators of human GPR151, primary screen, cell-based, PathHunter beta-arrestin, luminescence; G-protein coupled receptor 151 (Homo sapiens), Q8TDV0; PathHunter beta-arrestin GPR151 cells; activation, % at 11.2 µM; actives 1% (n = 650,000); in the data active = activation above about 4.9%;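 also: 0% = median of compound wells and 100% = cells with positive control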
TEAD-YAP inh – TEAD-YAP interaction inhibition, primary screen, TEAD-YAP interaction inhibitor project, luminescence, HEK-TIYL cells | TEAD-Gal4/YAP UAS-luciferase luminescence | inhibition, % at 9.12 µM | actives 1.4% (n = 640,000); in the data active = inhibition above about 32%;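 also: 0% = median of test compound wells and 100% = reference inhibitor wells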
MITF inh – MITF inhibitors, primary screen, biochemical, AlphaScreen, human; AlphaScreen MITF homodimerization, bead proximity signal; inhibition, % at 2.6 µM; actives 0.91% (n = 650,000); AID 1259374, 2018; in the data active = inhibition above about 50%;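 also: 0% = vehicle wells with protein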
GPR151 confirm – GPR151 activators, triplicate retest, confirmation, cell-based, PathHunter beta-arrestin, luminescence; activation, % at 11.2 µM; GPR151 PathHunter beta-arrestin cells, 90 min; % of EA-reagent control over plate median; 6,700 tested, under 10 active; AID 1508609, 2020; shares compounds with GPR151 activ;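 active = mean percent activation across replicates above the confirmation screen cutoff of 4.91%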
GPR119 ag – GPR119 activators in beta-arrestin cells, counter-screen for GPR151 activator project, cell-based, PathHunter beta-arrestin, luminescence, triplicate. shares compounds with GPR151 activ. 90 min; 0 = compound-well median, 100 = enzyme-acceptor control. actives 0.3% (n = 6,700). activation, % at 11.2 µM;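 active = mean percent activation in the counterscreen above 29.09%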;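 also: counterscreen on off-target GPR119 to flag nonselective hits from the GPR151 activator screen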
Target sequence (Q8TDV5 whole entry, looked up): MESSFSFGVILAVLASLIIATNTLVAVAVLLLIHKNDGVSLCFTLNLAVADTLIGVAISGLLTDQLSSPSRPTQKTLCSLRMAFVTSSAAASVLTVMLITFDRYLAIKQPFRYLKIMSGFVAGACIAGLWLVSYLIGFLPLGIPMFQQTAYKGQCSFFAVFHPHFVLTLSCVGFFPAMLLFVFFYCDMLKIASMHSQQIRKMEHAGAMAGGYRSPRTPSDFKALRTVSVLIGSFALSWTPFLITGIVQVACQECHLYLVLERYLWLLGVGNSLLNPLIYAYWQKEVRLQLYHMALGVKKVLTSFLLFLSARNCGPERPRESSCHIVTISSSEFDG
Active calls of the source: *; · = no result given. Only some compounds are listed: those with a hit (about 3.4% of all), similar ones and a draw of the others.

SMILES	FBW7 act	GPR151 activ	TEAD-YAP inh	MITF inh	GPR151 confirm	GPR119 ag
O=C(CSc1nc2ncccc2[nH]1)Nc1ccc(F)c(Cl)c1	0	7.2*	4	7	0	0
O=C(Cc1ccc2c(c1)OCO2)Nc1cc(Nc2ccccc2-c2nn[nH]n2)c(Cl)cn1	1	0	1	15	·	·
CC(C)(C)NS(=O)(=O)c1ccc(NC(=O)COc2ccc([N+](=O)[O-])cc2)cc1	0	1	-1	-6	·	·
Cc1ccccc1OCC(=O)N/N=C/c1ccc(F)cc1	0	1	-2	12	·	·
COC(=O)Nc1ccc(S(=O)(=O)N2CCCC(C(=O)O)C2)cc1 (stereo not given)	0	11*	2	3	0	-9
CCC(CC)C(=O)O/N=C(\N)Cc1ccc(OC)cc1	0	9.3*	3	12	1	-1
Cc1[nH]c2c(NS(=O)(=O)c3ccc4oc(=O)ccc4c3)cccc2c1C	0	0	-4	3	·	·
CCOC(=O)c1cccc(NC(=O)CCc2c(C)nc3nc(CN)nn3c2C)c1	0	5.9*	12	3	-2	-20
COC(=O)c1nnn(CC(=O)Nc2ccc(Br)cc2)c1C(=O)OC	0	-1	1	13	·	·
COc1cccc(CN2CCC(=O)N(Cc3ccc(F)cc3)CC2)c1	0	-1	1	8	·	·
COCCNC(=O)Nc1nc(-c2ccc3c(c2)CCCC3)cs1	0	7.3*	-17	0	0	-5
CC(c1ccccc1)N1C(=O)CC(Nc2ccc(N3CCOCC3)cc2)C1=O (stereo not given)	-1	7.2*	1	8	0	13
Cc1cc2nc(-c3cc(NC(=O)c4ccccc4I)ccc3Cl)oc2cc1C	0	1	-21	10	·	·
Cc1cc(C)n2ncc(CN3CCc4ccc(NC(=O)C5CCCO5)cc4C3)c2n1 (stereo not given)	0	0	-5	4	·	·
Cc1ccccc1NC(=O)NC1(C(=O)NCc2cccnc2)CCCCC1	0	0	2	11	·	·
Cc1cc(C)n(C(=O)COc2ccccc2[N+](=O)[O-])n1	0	5.4*	4	-16	0	-2
CC(CC(=O)Nc1ccc(F)cc1Cl)S(=O)(=O)c1ccc2c(c1)OCC(=O)N2 (stereo not given)	0	7.7*	1	11	0	-9
COC(=O)c1cccc(NC(=O)CN2C(=O)c3ccc([N+](=O)[O-])cc3C2=O)c1C	1	5.1*	-3	-10	1	10
Cc1cc(Br)ccc1NC(=O)c1cn(C)c2c(=O)n(-c3ccc(F)cc3)c(=O)[nH]c12	0	0	-14	1	·	·
CCCCn1nnnc1SCC(=O)NNC(=O)c1ccco1	0	5.9*	12	13	1	4
COc1ccccc1-c1ccc(=O)n(CC(=O)Nc2ccc(Br)cc2)n1	0	9.6*	5	-2	0	-5
Cc1ccc(-c2csc(N3C(=O)CNC3=S)n2)cc1	0	5.7*	-46	16	-2	-19
O=C1C(=O)N(c2nc3ccccc3s2)C(c2ccccc2)/C1=C(\O)c1ccccc1 (stereo not given)	0	4.9*	12	9	1	15
CCn1c(C2COc3ccccc3O2)nc2ccc(-c3ccncc3)cc21 (stereo not given)	0	-1	-15	24	·	·
O=[N+]([O-])c1ccc(C2Nc3ccccc3S(=O)(=O)N2Cc2ccccc2)cc1 (stereo not given)	0	6.7*	-3	3	0	-6
O=c1cc(-c2ccccc2)ncn1CCNS(=O)(=O)c1ccccc1Cl	0	-1	-5	7	·	·
CC(=O)Nc1ccc(OCCn2c(C)c(C=C3C(=O)NC(=O)NC3=O)c3ccccc32)cc1	0	6.4*	-8	6	-1	-5
NC(=O)C1CCN(Cc2cccc(Cl)c2)CC1	0	5.1*	7	40	1	6
Cc1ccccc1OCc1n[nH]c(=S)n1C	0	7.2*	5	-6	0	-1
O=C1Oc2cc3oc4ccccc4c3cc2C1(O)C(F)(F)F (stereo not given)	0	0	3	10	·	·
